Screening data from PubChem BioAssay.
Hits are enriched below; roughly 2.6% of the tested compounds scored in any of these assays.
STAT3 binder = binders of human STAT3 | calls only | 17,000 tested, 0.2% active | AID 624138 | P40763 | Small molecule microarray, His-STAT3 binding, anti-His fluorescence;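 active means compounds whose four printed spots each show fluorescence over background unusually high for their array block, chance value under 7%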
Target sequence (P40763 whole entry, looked up): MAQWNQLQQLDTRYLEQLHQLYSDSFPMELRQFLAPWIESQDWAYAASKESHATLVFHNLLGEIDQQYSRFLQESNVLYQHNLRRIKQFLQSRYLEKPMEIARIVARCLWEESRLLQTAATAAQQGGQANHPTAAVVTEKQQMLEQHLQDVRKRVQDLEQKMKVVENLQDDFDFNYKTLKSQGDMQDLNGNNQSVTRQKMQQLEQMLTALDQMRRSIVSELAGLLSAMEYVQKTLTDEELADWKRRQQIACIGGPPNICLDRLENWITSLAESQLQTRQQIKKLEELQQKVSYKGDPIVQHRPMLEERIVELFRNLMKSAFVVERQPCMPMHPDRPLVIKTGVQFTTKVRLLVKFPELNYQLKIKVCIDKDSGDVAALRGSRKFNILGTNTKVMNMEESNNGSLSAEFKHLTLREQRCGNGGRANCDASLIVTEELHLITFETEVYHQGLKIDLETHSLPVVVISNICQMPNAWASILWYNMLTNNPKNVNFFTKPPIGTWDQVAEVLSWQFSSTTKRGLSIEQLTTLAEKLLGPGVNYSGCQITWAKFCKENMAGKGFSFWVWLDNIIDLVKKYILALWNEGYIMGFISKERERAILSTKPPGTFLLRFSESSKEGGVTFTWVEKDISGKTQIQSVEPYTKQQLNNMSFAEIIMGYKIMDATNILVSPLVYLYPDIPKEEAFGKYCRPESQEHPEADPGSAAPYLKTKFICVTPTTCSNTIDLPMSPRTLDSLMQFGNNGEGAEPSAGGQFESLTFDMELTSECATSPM
NFkB binder = binders of human NF-kappa-B p105. P19838. Small molecule microarray, anti-His fluorescence binding. calls only. 17,000 tested, 1.3% active;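 active means spot fluorescence over background significantly raised, with a chance value under 7% in all four replicate spots of the compound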;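 further: probe protein is his-tagged human p50 processed subunit at 1 µg/ml; raw spot fluorescence signals with no normalization applied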
c-Myc SMM = binders of human c-Myc; small molecule microarray, His-c-Myc binding, anti-His fluorescence; calls only; 17,000 tested, 1.5% active;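 active means spot fluorescence over background with P-value below 7% in all four replicate spots, showing protein binding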;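 further: score is binary with 100 for all four spots passing and 0 otherwise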
mut p53 react = re-activators of the mutant p53 pathway | SW480 PUMA-promoter luciferase, p53 mutant reactivation | activation, % at 9.98 µM | 28,000 tested, 1.5% active | AID 624151; in the data active means activation above about 52%
mut p53 SMM = mutant p53 (human) binding; small molecule microarray binding, anti-GST fluorescence; calls only; 17,000 tested, 0.4% active; AID 624136;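 active means compounds whose four printed spots each glow above background more than chance allows, each with a p-value under 7%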
The depositor's hits bear a star; i = inactive; · = no result given; + = active, no number.

SMILES	STAT3 binder	NFkB binder	c-Myc SMM	mut p53 react	mut p53 SMM
Cc1c(NC(=O)COc2ccc(Br)cc2)cccc1-c1nc2ncccc2o1	i	i	i	54.2*	i
C[C@H](CO)N1C[C@H](C)[C@@H](CN(C)S(=O)(=O)c2ccc(F)cc2)OCCCC[C@H](C)Oc2ccc(NC(=O)Nc3ccc(F)cc3)cc2C1=O	i	i	i	·	i
C=CCN1Cc2ccccc2[C@H]2OC(c3ccc(OCCCO)cc3)=N[C@@]2(CC=C)C1=O	i	i	i	·	+
[N-]=[N+]=NCc1ccccc1C[C@@]1(C(=O)N2CCCCC2)N=C(c2ccc(OCCCO)cc2)O[C@@H]1c1ccccc1	+	i	i	·	i
Cc1ccc(-n2c(=O)c3c4c(sc3n3c(SCC(=O)c5ccc(F)cc5)nnc23)CCCC4)cc1	i	i	i	-2.7	i
CCOc1ccccc1NC(=O)CSc1ncnc2sc(C)c(C)c12	·	·	·	6.9	·
COc1ccc(S(=O)(=O)N(C)CC(=O)O)cc1C	·	·	·	12.4	·
C[C@@H]1CCCCO[C@@H](CN(C)C(=O)Nc2ccc(C(F)(F)F)cc2)[C@H](C)CN([C@H](C)CO)C(=O)c2cc(NC(=O)Nc3ccc(F)cc3)ccc2O1	i	i	i	·	i
CC(C)NC(=O)N(C)C[C@@H]1Oc2ncc(C#Cc3ccc(C(F)(F)F)cc3)cc2C(=O)N([C@H](C)CO)C[C@@H]1C	i	+	+	-12.7	+
CC(C)(C)c1ccc(C(=O)NCCNc2ccccc2[N+](=O)[O-])cc1	·	·	·	113.6*	·
O=C(COc1ccc(Br)cc1)Nc1cccc(-c2nc3ncccc3o2)c1	·	·	·	72.6*	·
COc1ccc(S(=O)(=O)N(C)CC(=O)O)cc1	i	i	+	-11.3	i
Cc1ccc(Cl)cc1N(CC(=O)O)S(C)(=O)=O	i	+	+	-5.4	i
Cc1ccc(C)c(NC(=O)CN(c2cccc(F)c2)S(C)(=O)=O)c1	·	·	·	64.3*	·
COc1ccc2nc(SCC(=O)NC3CCCCCC3)[nH]c2c1	·	·	·	1.7	·
CC(C)NC(=O)N(C)C[C@H]1OCCCC[C@H](C)Oc2ccc(NC(=O)Nc3ccc(C(F)(F)F)cc3)cc2C(=O)N([C@@H](C)CO)C[C@H]1C	i	+	+	-18.9	i
COCCNC(=O)c1cc(-c2cccnc2)nc2ccc(Br)cc12	i	i	i	11.9	i
N#CCCSc1nnc(-c2ccncc2)n1Cc1ccccc1	i	i	i	-9.5	i
COc1ccc([N+](=O)[O-])cc1NC(=O)c1ccccc1N(C)S(=O)(=O)c1ccc(C)cc1	·	·	·	15.7	·
COc1cccc(NC(=O)CNC(=O)c2ccco2)c1	·	·	·	10.6	·
Cc1ccc(-c2cc(C(=O)NCc3cccnc3)c3cc(Br)ccc3n2)cc1	·	·	·	67.0*	·
CNC[C@@H]1Oc2ncc(C#Cc3ccccc3)cc2C(=O)N([C@H](C)CO)C[C@@H]1C	i	+	+	2.1	i
O=C(NCc1ccccc1)[C@@]1(Cc2ccccc2)N=C(c2ccc(OCCCO)cc2)O[C@H]1c1ccccc1	i	i	i	·	+
Cc1ccc2nc(-c3ccc(NC(=O)Cn4nc([N+](=O)[O-])c(Cl)c4C)cc3)sc2c1	·	·	·	79.9*	·
C[C@H](CO)N1C[C@H](C)[C@H](CN(C)C(=O)Nc2ccc(C(F)(F)F)cc2)OCCCC[C@H](C)Oc2ccc(NS(C)(=O)=O)cc2C1=O	i	i	i	10.3	i
SMILES	STAT3 binder	NFkB binder	c-Myc SMM	mut p53 react	mut p53 SMM
CCn1cc(C(C)NC(=S)Nc2cccc([N+](=O)[O-])c2)c(C)n1 (configuration not stated)	i	i	+	-2.3	i
Cc1noc(C)c1S(=O)(=O)N(C)C[C@@H]1OCCCC[C@H](C)Oc2ccc(NC(=O)NC(C)C)cc2C(=O)N([C@H](C)CO)C[C@H]1C	i	+	+	1.0	i
O=C(CSc1nccc(=O)[nH]1)Nc1cccc(I)c1	·	·	·	-2.1	·
Cc1ccnc(SCC(=O)Nc2ccc(Cl)cc2Cl)n1	·	·	·	52.2*	·
CCCc1ccc(-c2cc(C(=O)NCc3cccnc3)c3ccccc3n2)cc1	·	·	·	105.5*	·
Cc1ccc2nc(-c3ccc(NC(=O)CS(=O)(=O)Cc4ccccc4)cc3)sc2c1	·	·	·	75.3*	·
CN(C)c1c(F)cc(C(=O)NC(=O)NC2=NCCS2)cc1F	·	·	·	60.6*	·
Cc1ccc2nc(-c3ccc(NC(=O)CN4C(=O)c5ccccc5C4=O)cc3)sc2c1	i	i	i	19.0	i
N#Cc1ccccc1NC(=O)CCSc1nc(-c2ccccc2)c2cc(Cl)ccc2n1	i	i	i	-42.8	i
COc1cccc(NC(=O)/C=C/c2ccc(Cl)cc2)c1	i	i	i	93.6*	i
O=C(COc1ccccc1)Nc1cccc(-c2nc3c(ccc4ccccc43)o2)c1	i	i	i	-0.7	i
Cc1c(Br)ccc(NC(=O)CSc2nnc(-c3ccc(Cl)cc3)n2C)c1C	·	·	·	106.7*	·
CCOC(=O)CSc1nnc2c3ccccc3n(C)c2n1	i	i	i	-4.8	i
CC(C)NC(=O)Nc1ccc2c(c1)C(=O)N([C@H](C)CO)C[C@H](C)[C@H](CN(C)S(=O)(=O)c1ccccc1)OCCCC[C@@H](C)O2	i	i	i	-10.1	i
C[C@@H]1CN([C@@H](C)CO)C(=O)c2cc(NS(C)(=O)=O)ccc2O[C@@H](C)CCCCO[C@@H]1CN(C)C(=O)Nc1ccc(C(F)(F)F)cc1	+	i	i	-3.7	i
O=C(CSc1ncccn1)Nc1ccc(Cl)cc1Cl	i	i	i	133.5*	i
Nc1[nH]nc2nc3ccccc3nc12	i	i	i	63.6*	i
CC(C)c1ccc(OCC(=O)Nc2ccccc2C#N)c(Br)c1	i	i	i	129.5*	i
CN(CC(=O)O)S(=O)(=O)c1cc(Cl)ccc1Cl	i	+	+	3.7	i
CCc1cccc(CC)c1NC(=O)Cn1cnc2ccccc2c1=O	i	i	i	-6.2	i
COC(=O)c1ccccc1NC(=O)CSc1nnc(-c2ccccc2)o1	·	·	·	14.9	·
COc1ccc(-n2c(SCC(=O)Nc3ccc(Cl)cc3C)nnc2-c2ccccc2F)cc1	·	·	·	-1.2	·
CC(C)NC(=O)N(C)C[C@@H]1OCCCC[C@H](C)Oc2ccc(NC(=O)Nc3ccc(C(F)(F)F)cc3)cc2C(=O)N([C@H](C)CO)C[C@@H]1C	i	+	+	-57.0	i
CC(=O)Cc1ccccc1OCC(=O)O	i	+	+	8.2	i
Cc1c(Cl)c(C(F)(F)F)nn1CCCNC(=O)Nc1cccc([N+](=O)[O-])c1	i	i	i	19.0	i
Cc1cc(Oc2ccccc2)nc(SCC(=O)Nc2ccc(Cl)cc2Cl)n1	·	·	·	-0.9	·
